Results taken from PubChem BioAssay (NCATS).
Records with an inconclusive call do not appear. A number with no mark means an inactive call. The call rests on the fitted dose curve; in most records, active means well fitted curve in the direction sought with a large enough effect; inconclusive means small, poorly fitted or top-dose-only effect, or another doubt; inactive means no such curve, though single readings can be large or run the other way. Residues, ends and D or L forms follow the SMILES beside them. *: point of attachment. Cbz = O=C(OCc1ccccc1)*
On the % scale 0 is the no-effect control and ±100 the full control effect.

What follows are compounds tested against Calcium and integrin-binding protein 1 (Homo sapiens) (UniProt Q99828) (assay: Validation qHTS for Identification of Calcium Integrin Binding protein 1 (CIB1) Competitor (AID 1508618)). Details: CIB1-GST / FITC-alphaIIb peptide fluorescence polarization; series mostly up to 114 µM; activity change, negative = inhibition: at the top concentration.
Calcium and integrin-binding protein 1 (Homo sapiens), sequence (Q99828 whole entry, looked up): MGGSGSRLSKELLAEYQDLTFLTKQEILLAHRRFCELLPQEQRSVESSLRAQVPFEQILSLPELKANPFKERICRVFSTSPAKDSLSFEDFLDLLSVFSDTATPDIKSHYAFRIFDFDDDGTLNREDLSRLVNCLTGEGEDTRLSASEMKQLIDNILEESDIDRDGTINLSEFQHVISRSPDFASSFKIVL
Procedure, shortened: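 CIB1-GST (1 uM final) in 5 mM HEPES pH 7.4, 125 mM NaCl, 5 mM CaCl2, 0.01% Tween20 was preincubated 15 min at room temperature with compound (up to 114 uM), then FITC-alphaIIb peptide (100 nM) added for 15 min; fluorescence polarization read.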
With `CN1CCCC1CCOC(C)(c1ccccc1)c1ccc(Cl)cc1` (stereo not drawn) the “activity change, negative = inhibition” value was 2.03%.
In the case of `O=C(O)CCC(=O)N1CCCC1C(=O)O` (stereo not drawn), the “activity change, negative = inhibition” value is reported as 13.4%.
For `CC(C)[C@H](NC(=O)OCc1ccccc1)C(=O)N[C@H](C=O)Cc1ccccc1` (Cbz-Val-Phe-aldehyde), the “activity change, negative = inhibition” value was -6.77%.
`Nc1ncnc2c1c(-c1ccc(Oc3ccccc3)cc1)cn2C1CCCC1` was tested, and the “activity change, negative = inhibition” value was 9.23%.
`NC1CCN(O)C1=O` (stereo not drawn) was tested, and the “activity change, negative = inhibition” value was 9.47%.
`Cc1nc(N=Nc2ccc(S(=O)(=O)O)cc2S(=O)(=O)O)c(COP(=O)(O)O)c(C=O)c1O` was tested, and the “activity change, negative = inhibition” value was 4.57%.
With `N#Cc1cc([N+](=O)[O-])c2sc(C(N)=O)[n+]([O-])c2c1` the “activity change, negative = inhibition” value was -7.92%.
For `Nc1ccc(-c2ccc3ccccc3n2)cc1`, the “activity change, negative = inhibition” value was 0.952%.
`CC(N)(Cc1ccc(O)c(O)c1)C(=O)O` (stereo not drawn) was tested, and the “activity change, negative = inhibition” value was 12.5%.
For `Nc1nc2c(cnn2CCc2ccccc2)c2nc(-c3ccco3)nn12`, the “activity change, negative = inhibition” value was 5%.
With `CN1CCc2cc(Cl)c(O)cc2[C@@H](c2ccccc2)C1` the “activity change, negative = inhibition” value was 7.72%.
For `COC(=O)[C@H](NC(=O)c1cc(-c2ccccc2)nc2ccccc12)c1ccccc1`, the “activity change, negative = inhibition” value was 4.26%.
`CCCCCCCCCCC(C)(C)C(=O)Nc1c(OC)cc(OC)cc1OC` was tested, and the “activity change, negative = inhibition” value was 6.96%.
In the case of `Cn1c(=O)c2[nH]c(C3CCCC3)nc2n(C)c1=O`, the “activity change, negative = inhibition” value is reported as -0.607%.
For `NC(=Nc1ccccc1)NC(=O)c1nc(Cl)c(N)nc1N`, the “activity change, negative = inhibition” value was 10.8%.
In the case of `COc1cc(/C=C(\C#N)C(=O)c2ccc(O)c(O)c2)cc(I)c1O`, the “activity change, negative = inhibition” value is reported as 220%.
In the case of `NC(C(=O)N[C@@H]1C(=O)N2C(C(=O)O)=C(Cl)CS[C@H]12)c1ccccc1` (stereo partly drawn), the “activity change, negative = inhibition” value is reported as 2.58%.
For `NC(N)=NC(N)=Nc1ccccc1`, the “activity change, negative = inhibition” value was 8.11%.
`Cc1ccccc1/C=C/C1=NCCN1` was tested, and the “activity change, negative = inhibition” value was 8.71%.
With `COc1ccc(-c2cc3ncc(C)n3c(Nc3ncccc3C(N)=O)n2)cc1OC` the “activity change, negative = inhibition” value was 7.88%.
For `CCCCOC(=O)NS(=O)(=O)c1sc(CC(C)C)cc1-c1ccc(Cn2c(CC)nc3c(C)cc(C)nc32)cc1`, the “activity change, negative = inhibition” value was 2.12%.
For `O=S(=O)(c1cccc2c(Cl)cccc12)N1CCCNCC1`, the “activity change, negative = inhibition” value was 9.42%.
In the case of `CCCCCCCCCCCCCCC[C@H](O)[C@H](N)CO`, the “activity change, negative = inhibition” value is reported as 6.48%.
For `O=c1[nH]c(=S)[nH]c(-c2ccccc2)c1Cc1c(O)ccc2ccccc12`, the “activity change, negative = inhibition” value was 0.453%.
In the case of `CN1C2CCC1CC(OC(c1ccccc1)c1ccccc1)C2` (stereo not drawn), the “activity change, negative = inhibition” value is reported as 1.19%.
In the case of `C[C@]12C=CC(=O)C=C1CC[C@@H]1C2=CC[C@]2(C)[C@@H](C(=O)CN3CCN(c4cc(N5CCCC5)nc(N5CCCC5)n4)CC3)CC[C@@H]12`, the “activity change, negative = inhibition” value is reported as 3.9%.
In the case of `CCCCCCN(CCCCCC)C(=O)Cc1c(-c2ccc(F)cc2)[nH]c2ccccc12`, the “activity change, negative = inhibition” value is reported as 4.44%.
In the case of `COc1ccc(-c2ccc(N)[n+](CCCC(=O)O)n2)cc1`, the “activity change, negative = inhibition” value is reported as 9.26%.
`Cc1ccc2c(c1)C(N1CCN(C)CC1)=Nc1cccnc1N2` was tested, and the “activity change, negative = inhibition” value was 3.58%.
With `COc1ccc2c(c1)c(CC(=O)O)c(C)n2C(=O)c1ccccc1` the “activity change, negative = inhibition” value was 10.3%.
With `CC(C)NC[C@H](O)COc1cccc2ccccc12` the “activity change, negative = inhibition” value was 5.61%.
With `N#CC(C#N)=C(N)/C(C#N)=C/c1ccc(O)cc1` the “activity change, negative = inhibition” value was 6.8%.
With `COc1cccc(OC)c1OCCNCC1CSc2ccccc2O1` (stereo not drawn) the “activity change, negative = inhibition” value was 9.9%.
For `C=CC1(C)CC(=O)C2(O)C(C)(O1)C(OC(C)=O)C(O)C1C(C)(C)CCC(O)C12C` (stereo not drawn), the “activity change, negative = inhibition” value was -0.0703%.
With `[N-]=[N+]=Nc1ccc(C(=O)CSC[C@H](NC(=O)CC[C@H](N)C(=O)O)C(=O)NCC(=O)O)cc1` the “activity change, negative = inhibition” value was 0.864%.
With `O=c1cc(O)cc(/C=C/c2ccc(O)c(O)c2)o1` the “activity change, negative = inhibition” value was 16%.
In the case of `CNCCNS(=O)(=O)c1cccc2cnccc12`, the “activity change, negative = inhibition” value is reported as 6.05%.
`CC(C)NCC(O)COc1ccc(CC(N)=O)cc1` (stereo not drawn) was tested, and the “activity change, negative = inhibition” value was 10.1%.
